In the library only some 4% were active in any assay of this set; here they are far more common.
KKLEB tox = CF airway cell cytotoxicity counter-screen. KKLEB CF airway cells viability, ATPlite luminescence, overnight; stronger effect = lower value; cells stimulated with P. aeruginosa culture filtrate. activity change (cytotoxicity), % at 5 µM. hit rate 0.36% among 360,000;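 active = corrected activity change at or below -50% at 5 µM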
Peg3 promoter = Peg3 promoter activity inhibition | HeLa PEG-Prom luciferase reporter, luminescence, overnight | inhibition, % at 20 µM | hit rate 1.7% among 360,000;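 active = inhibition of at least 50% at 20 µM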
TROY signal inh = inhibitors of TROY-dependent NF-kB signaling. Q293 LMP1-TROYcd NF-kB luciferase reporter, 4 h. inhibition, % at 10 µM. hit rate 0.98% among 360,000. AID 1347056;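 active = compounds whose plate-normalised and pattern-corrected inhibition of the luciferase reporter signal at the single screening dose is 50% or more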
TWEAK-Fn14 inh = inhibitors of TWEAK-Fn14 interaction signaling. TWEAK-stimulated Fn14 reporter cells, luciferase luminescence, 8 h. inhibition, % at 10 µM. hit rate 2% among 360,000. AID 1159606; in the data active = inhibition above about 50%
CF NFkB inh = cystic fibrosis NF-kB activation inhibition; hit rate 0.86% among 360,000; inhibition, % at 5 µM; KKLEB NF-kB-GFP reporter, PAF-induced, GFP fluorescence overnight;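 active = at least 50% inhibition at 5 µM, scaled per plate between neutral and stimulator controls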;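 note: PAF is a Pseudomonas aeruginosa culture filtrate used as stimulus; plate controls were PAF-stimulated DMSO wells for no effect and unstimulated DMSO wells for full effect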
HIF-2a inh = HIF-2a inhibition; inhibition, % at 18.8 µM; hit rate 0.72% among 360,000; 786-0 RCC cells HIF-2a reporter, luciferase luminescence, overnight;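 active = inhibition of the luminescence signal of 40% or more relative to plate controls, in a single-dose primary screen at 18.75 µM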
Active calls of the source: *; . = no result given.

SMILES	KKLEB tox	Peg3 promoter	TROY signal inh	TWEAK-Fn14 inh	CF NFkB inh	HIF-2a inh
COc1ccc(C(=O)/C=C/Sc2nc3ccccc3o2)cc1	-10.0	90.8*	37.4	61.3*	54.4*	26.2
CCCCNc1cc(NC(C)=O)cc2cc(OC)c(OC)cc12	5.2	8.6	14.3	9.1	-2.3	7.3
COC(=O)C[C@@H]1C[C@H]2c3cc(NS(C)(=O)=O)ccc3O[C@H]2[C@H](CO)O1	1.0	9.7	1.1	-0.4	-2.1	6.6
Cc1sc2ncnc(N3CCC(C(=O)NNC(=O)COc4ccc(Br)cc4)CC3)c2c1C	1.7	17.4	74.0*	88.1*	20.0	17.4
O=C1C=C(Nc2cccnc2)c2ccccc2C1=O	10.2	24.7	16.8	2.1	54.2*	17.3
CC(C)(C)[C@H]1C=C(C(=O)Nc2ccccc2)O[C@@H](OCCCCO)C1	-8.7	-58.8	83.8*	83.8*	-19.7	-56.4
c1ccc(-n2nnc3c(N4CCOCC4)ncnc32)cc1	3.0	-12.0	43.3	86.9*	-19.1	10.3
O=C(Nc1nc2c(F)cc(F)cc2s1)c1ccccn1	-20.8	75.3*	35.7	41.8	-28.4	-143.5
COc1ccc(-c2c(C)nc3c(-c4ccc(F)cc4)cnn3c2N)cc1	-9.8	-66.2	55.2*	46.4	5.6	-170.4
CN1CCc2c(sc(/N=C/c3cc(Cl)ccc3O)c2C#N)C1	2.6	-337.0	74.5*	64.5*	13.3	-250.1
COc1cccc(OCCSc2nnc3sc4ccccc4n23)c1	-6.1	-139.8	-34.7	-14.6	14.0	-144.5
O=C(NNc1nc2ccccc2s1)Nc1ccc(F)cc1	-4.9	-211.8	44.7	64.6*	-38.5	-192.9
COc1ccc(Br)cc1C(=O)Nc1cccc(-c2nnc(-c3ccco3)o2)c1	-21.1	53.1*	0.6	-0.3	18.5	1.0
COc1ccccc1/C=C/C(=O)/C=C/c1ccccc1O	-12.7	100.5*	-16.3	88.0*	-6.7	-12.1
O=C(CN(Cc1ccc(Br)cc1)S(=O)(=O)c1ccccc1)NCc1cccnc1	-14.3	0.9	0.3	13.2	13.7	16.2
O=C(CSc1nc2ccccc2[nH]1)N/N=C/c1ccncc1	-6.8	4.5	56.6*	-30.8	17.0	12.0
COC(=O)c1ccc2c(c1)C(NC(C)=O)CCc1cc(OC)c(OC)c(OC)c1-2 (configuration not stated)	-13.1	-39.7	1.1	13.1	58.7*	23.3
CC(=O)c1c(O)c2ccccc2n(C2CCCCC2)c1=O	0.5	18.1	55.7*	64.9*	48.8	19.4
CCc1noc(C)c1C(=O)N1CCN(S(=O)(=O)c2ccc(Br)cc2)CC1	-5.7	19.0	10.8	7.4	17.8	8.0
COc1ccc(OCC(=O)Nc2ccc3c(c2)nc(CCN2CCN(c4ccccn4)CC2)n3C)cc1	25.3	6.4	31.1	4.7	-27.3	-5.0
CN1CCN(c2ccc(CNC(=O)c3ccc(-c4ccnn4C)c4ccoc34)cc2)CC1	-4.9	-248.8	-78.7	3.5	-23.6	-281.9
COc1cccc(Nc2cc(N3CCOCC3)c3nonc3c2[N+](=O)[O-])c1	-20.2	-1.4	-25.1	-18.9	7.6	26.1
NS(=O)(=O)c1ccc(N/N=C/c2cn(-c3ccccc3)nc2-c2cccs2)c([N+](=O)[O-])c1	-81.6*	-0.7	-11.2	-0.6	87.5*	0.3
CCCn1c(C(O)c2ccc(OC)c(OC)c2)nc2ccccc21 (configuration not stated)	-17.5	20.4	10.4	19.0	13.9	10.0
c1coc(-c2nc(-c3ccco3)c(-c3ccco3)nc2-c2ccco2)c1	-11.4	22.7	4.2	80.8*	3.5	3.6
SMILES	KKLEB tox	Peg3 promoter	TROY signal inh	TWEAK-Fn14 inh	CF NFkB inh	HIF-2a inh
CCNc1ccccc(C(=O)/C=C/c2ccc3c(c2)OCO3)c1=O	-3.2	-16.2	5.8	-0.1	-4.5	5.1
COc1cc(SC)ccc1C(=O)Nc1ccc(Br)cn1	-84.8*	55.4*	84.0*	97.4*	-10.3	38.1
O=c1c(Cl)c(NCCCO)cnn1-c1nc2ccccc2[nH]1	5.2	98.7*	-10.4	49.9	-7.1	-99.4
CN1OC[C@@H]2CN(C(=O)C(C)(C)C)[C@H](c3cccc(Br)c3)C[C@@H]21	18.2	-18.9	64.2*	60.5*	-28.0	-14.5
C=CCC[C@H](Cc1ccc(F)cc1)C(=O)OC[C@H](C)NC(=O)[C@@H](CC=C)CC(=O)N[C@H](CO)Cc1ccccc1	10.7	15.4	11.9	6.4	-14.1	11.8
COc1cccc(N2CCN(C(=O)c3cccc(S(=O)(=O)N4CCCC4)c3)CC2)c1	8.2	-1.3	3.3	-9.9	-11.6	10.3
O=C(NC(Nc1nc2ccc([N+](=O)[O-])cc2s1)(C(F)(F)F)C(F)(F)F)c1ccccc1Cl	-53.0*	65.2*	65.6*	90.2*	45.0	15.2
COC(=O)C[C@H]1CC[C@@H](NS(=O)(=O)c2ccc(C)cc2)[C@@H](CO)O1	.	.	.	.	.	11.3
O=C(Nc1ccccc1)C1=C[C@@H](C2CCCCC2)C[C@@H](OCCCCO)O1	-1.9	-89.8	67.1*	62.0*	19.9	-106.4
Cc1cc(C)c(NN=c2c(=O)c3ccccc3c2=O)c(C)c1	-0.1	-314.0	-55.9	5.6	0.1	-283.5
CNc1cc(-c2cccc(N(C)C)c2)ncn1	6.8	-258.5	-37.2	2.9	-5.6	-207.3
N#CC1=C(N)Oc2n[nH]c(-c3cccs3)c2C1C1C=CCCC1 (configuration not stated)	-1.9	31.1	12.9	9.2	18.5	27.2
COc1ccc(C2/C(=C(/O)c3ccc(Br)cc3)C(=O)C(=O)N2C)cc1OC (configuration not stated)	2.7	11.0	18.9	-8.0	-13.0	18.8
CCN(CC)c1ccc(/C=N/NC(=O)c2ccoc2C)cc1	-11.6	-111.6	42.4	63.3*	8.4	-185.9
Clc1ccc2nc(-c3ccc4c(c3)OCO4)cn2c1	-44.5	29.4	-0.4	73.1*	-21.3	-25.9
CCCCN(C(=O)c1ccco1)c1c(N)n(CCC)c(=O)[nH]c1=O	6.3	7.6	0.1	12.2	-10.1	14.3
CC(=O)/C(N=Nc1cc2c(cc1[N+](=O)[O-])OCCO2)=C(\C)O	-0.7	8.3	-3.8	-35.8	-68.2	5.9
CCOc1cc(/C=C2/NC(=S)NC2=O)ccc1OCc1ccc([N+](=O)[O-])cc1	-33.3	50.8*	-5.8	-16.0	26.5	14.4
COc1ccc(-c2cc(C3CC3)nc(SCC(=O)c3cccs3)c2C#N)cc1	-20.7	23.2	8.8	-13.4	-7.2	20.3
COc1ccc(NC(=O)C2Cc3c(-c4ccccc4Oc4ccccc4)ccnc3O2)cc1OC (configuration not stated)	12.1	28.5	42.7	63.4*	5.1	10.8
CCCCNc1nc(N)nc(-c2cc(Cl)ccc2O)n1	-27.1	33.3	28.2	81.8*	82.5*	-183.9

Screening results (PubChem)
